{
  "source": "PubChem BioAssay AID2842",
  "about": "(Southern Research Institute, 2010)",
  "note": "Out of some 24,000 compounds screened, about 1,200 (5%) were called active. Another 2% or so got no clear call; they are omitted. The list is a sample of the results. Unmarked numbers belong to inactive results. How the calls were made is not given here.",
  "data": [
    {"experiment": "Mycobacterium tuberculosis H37Rv growth inhibition, putative kinase inhibitor library, confirmatory dose response (AID 2842);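 further: bacteria incubated one week before Alamar blue readout; 0% = bacteria only wells and 100% = bacteria with high antibiotic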", "conditions": "M. tuberculosis H37Rv growth inhibition; CC50: measured here: Vero cell cytotoxicity; inhibition: stronger effect = higher value", "units": {"inhibition": "%"}, "values": [
      {"smiles": "COc1ccc(OC)c(-c2nnc(NC(=O)C(C)Sc3ccccc3)s2)c1", "note": "(stereo not given)", "inhibition": -0.69},
      {"smiles": "COc1ccc(Nc2nc(N3CCN(c4cccc(Cl)c4)CC3)nc3nccnc23)cc1", "inhibition": 9.83},
      {"smiles": "CCN(CC)CCCNc1ncnc2sc3c(c12)CC(C)CC3", "note": "(stereo not given)", "inhibition": 5.59},
      {"smiles": "COc1cc(C(=O)NC(=S)Nc2cccc3c2C(=O)NC3=O)cc(OC)c1OC", "inhibition": -8.66},
      {"smiles": "Cn1c(=O)c2c(nc(SCCN3CCOCC3)n2Cc2ccccc2)n(C)c1=O", "inhibition": 0.8},
      {"smiles": "COc1ccc(C(=O)c2cn(CC(=O)Nc3ccc(F)cc3)c3ccc(F)cc3c2=O)cc1", "inhibition": 9.54},
      {"smiles": "CC1(C)Cc2c(sc(NC(=O)/C=C/c3ccccc3)c2C#N)C(C)(C)N1", "inhibition": -4.69},
      {"smiles": "COc1ccc(CC(=O)NCCc2cc3ccc(C)cc3[nH]c2=O)cc1OC", "inhibition": 11.1},
      {"smiles": "CC1(C)COc2ccc(NC(=O)Cc3cccs3)cc2NC1=O", "inhibition": 6.11},
      {"smiles": "CCS(=O)(=O)c1cccc(C(=O)Nc2sc(C)c(C)c2C(=O)NC)c1", "inhibition": -4.86},
      {"smiles": "CCOC(=O)N1CCN(C(=O)COc2cccc3c2CCN(CC)C3=O)CC1", "inhibition": -2.11},
      {"smiles": "Cn1c(Cn2c(=O)sc3ccccc32)nnc1SCC(=O)Nc1ccc2c(c1)OCO2", "inhibition": -4.61},
      {"smiles": "CC(C)N1CCc2c(sc(NC(=O)c3ccccc3Oc3ccccc3)c2C(N)=O)C1", "inhibition": 81.6},
      {"smiles": "COC(=O)c1c(NC(=O)c2ccccc2)sc2c1CC(C)(C)NC2(C)C", "inhibition": 16.8},
      {"smiles": "Cc1ccc(NC(=O)CSc2nccn(-c3ccc(F)cc3)c2=O)c(C)c1", "inhibition": -11.8},
      {"smiles": "CNC(=O)C(=O)c1c[nH]c2ccccc12", "inhibition": 4.99},
      {"smiles": "CC1CCCCN1c1ncnc(N)c1[N+](=O)[O-]", "note": "(stereo not given)", "inhibition": 1.66},
      {"smiles": "CC1(C)Cc2c(sc(NC(=O)c3cccc(F)c3)c2C#N)C(C)(C)N1", "inhibition": -10.1},
      {"smiles": "Cc1nnc(SCc2ccc([N+](=O)[O-])cc2)n(N)c1=O", "inhibition": 1.18},
      {"smiles": "O=C1/C(=C/c2ccc(Br)cc2)Oc2cc(O)ccc21", "inhibition": 8.31},
      {"smiles": "COc1ccc(CNc2nc3c(-c4ccc(Cl)cc4)nnn3c3ccccc23)cc1", "inhibition": 4.87},
      {"smiles": "O=C(Nc1nc2c(cc3c4c(cccc42)CC3)s1)C(c1ccccc1)c1ccccc1", "inhibition": 10.3},
      {"smiles": "Cc1cc(OC(=O)C23CC4CC(CC(C4)C2)C3)c([N+](=O)[O-])c(=O)[nH]1", "inhibition": 2.01},
      {"smiles": "C=CCn1c(N(C)C)nc2c1c(=O)[nH]c(=O)n2C", "inhibition": -2.63},
      {"smiles": "CCOc1ccccc1NC(=O)c1oc2ccccc2c1NC(=O)COc1ccccc1", "inhibition": 10.5}
    ]}
  ]
}
